Compound activity as filed in PubChem.
In the library only some 19% were active in any assay of this set; here they are far more common.
DT40 TDP1 no CPT – qHTS for Inhibitors of human tyrosyl-DNA phosphodiesterase 1 (TDP1): qHTS in cells in absence of CPT. 15% of 420,000 active. AID 686978, 2013. Potency, µM (titrated, usually from 46.2 µM), most hits filed as inhibitors. DT40 Tdp1-/- hTDP1 cells, no CPT, ATP luminescence, 48 h; also: nearly all actives have a fitted effect of over 55% in size
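Growth of hTDP1-complemented DT40 Tdp1-knockout cells is measured by ATP luminescence after at least 48 hr compound exposure at 37 °C, with DMSO substituting for the 20 nM CPT used in the parallel screen.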
ELG1 repair inh – blocks ELG1-dependent DNA repair in HEK293T cells; HEK293T ELG1-luciferase reporter, luminescence, 16 h; DNA damage induced by 5-fluorouridine; Potency, µM (series often up to 46.1 µM), usual class: inhibitors; 2.3% of 330,000 active; AID 504467; also: nearly all actives have a fitted effect of over 55% in size
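HEK293T cells expressing luciferase-tagged ELG1 (2,000/well) received 5-Fluorouridine plus compound or DMSO for 16 hr at 37 °C. Luciferase was read by ONE-Glo luminescence after 30 min at room temperature.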
IL1B secr inh – inflammasome signaling inhibition, IL-1 beta readout; THP-1 LPS/ATP IL-1B secretion, AlphaLISA, 16 h; hits give low values; activity change, % at 57.5 µM; 4.7% of 360,000 active; AID 743279; in the data active = activity change below about -50%; inconclusive = mostly about -30% to -49%
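Secreted IL-1B measured by AlphaLISA bead assay after 16 h compound exposure of THP-1 cells; compounds (final up to 57.5 uM) added 1 h before LPS (250 ng/mL) and ATP (1.25 mM) stimulation; lower signal means less secretion.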
Giardia killer – Giardia lamblia killing; Giardia lamblia trophozoite viability; activity change, % at 7.66 µM, hits read low; 0.15% of 340,000 active; AID 540267; in the data active = activity change below about -80%; inconclusive = between about -30% and that limit;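 also: parasites exposed to compound for two days anaerobically before the ATP read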
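Each well holds 100 Giardia trophozoites and compound. After two days (48 hrs) at 37 deg C in anaerobic conditions, ATP is quantified by luminescence.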
TDP1 block – blocks human tyrosyl-DNA phosphodiesterase 1; 0.28% of 350,000 active; Q9NUW8; AID 485290; recombinant TDP1, AlphaScreen DNA substrate cleavage; Potency, µM (doses to about 130 µM), actives largely listed as inhibitors; also: nearly all actives have a fitted effect of over 40% in size
Target sequence (Q9NUW8 whole entry, looked up): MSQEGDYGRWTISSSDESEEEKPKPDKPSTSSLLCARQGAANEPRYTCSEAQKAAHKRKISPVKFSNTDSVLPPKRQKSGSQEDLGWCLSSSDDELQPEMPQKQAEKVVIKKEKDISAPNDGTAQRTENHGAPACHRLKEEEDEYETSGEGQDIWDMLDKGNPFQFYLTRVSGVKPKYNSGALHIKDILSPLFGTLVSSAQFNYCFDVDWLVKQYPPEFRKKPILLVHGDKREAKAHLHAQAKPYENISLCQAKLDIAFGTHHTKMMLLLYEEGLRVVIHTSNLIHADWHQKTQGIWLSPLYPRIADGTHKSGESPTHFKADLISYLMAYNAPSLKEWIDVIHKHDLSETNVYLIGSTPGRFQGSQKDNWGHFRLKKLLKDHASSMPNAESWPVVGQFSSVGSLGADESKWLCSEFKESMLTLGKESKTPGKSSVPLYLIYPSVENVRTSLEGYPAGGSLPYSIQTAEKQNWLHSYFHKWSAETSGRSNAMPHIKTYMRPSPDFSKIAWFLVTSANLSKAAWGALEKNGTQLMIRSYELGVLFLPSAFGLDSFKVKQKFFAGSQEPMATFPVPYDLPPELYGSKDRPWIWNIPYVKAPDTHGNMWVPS
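Here, a 5' biotin and 3' phosphotyrosine-FITC DNA oligonucleotide reports Tdp1 activity: intact substrate bridges AlphaScreen beads, while cleavage leaves a 3' phosphate and drops signal. All incubations at room temperature.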
DT40 TDP1 CPT – growth inhibition of DT40 Tdp1-/-;hTDP1 cells with camptothecin (screen for TDP1 inhibitors). Potency, µM (doses to about 46.2 µM), most hits filed as inhibitors. AID 686979. chicken DT40 Tdp1-/-;hTDP1 cells + 20 nM CPT, ATP luminescence, 48 h. 12% of 420,000 active; also: nearly all actives have a fitted effect of over 55% in size
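Chicken DT40 Tdp1-/- cells complemented with human TDP1, 400 cells/well, exposed to compounds plus 20 nM camptothecin for at least 48 h at 37 C; viability read as ATP content by CellTiter-Glo luminescence.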
A number is an active result; i = inactive; ? = inconclusive; nt = no result given; [ ] = remark or other dose. Unless noted, calls follow the shape of the dose curve; as a rule, active = well fitted curve in the direction sought with a large enough effect; inconclusive = small, poorly fitted or top-dose-only effect, or another doubt; inactive = no such curve, though single readings can be large; an effect the other way counts as inactive or inconclusive.

SMILES	DT40 TDP1 no CPT	ELG1 repair inh	IL1B secr inh	Giardia killer	TDP1 block	DT40 TDP1 CPT
NCC1OC(n2cnc3c(=O)[nH]c(N)nc32)C(O)C1O (centres undefined)	i	nt	nt	nt	i	i
CSc1ncc(Cl)c(C(=O)N(C)c2ccccc2)n1	?	nt	nt	nt	i	i
COc1cc(-c2c(OC)cccc2OC)cc2c1OCCN(Cc1cn[nH]c1-c1ccc(Cl)cc1)C2	i	nt	nt	nt	nt	i
COc1ccccc1C(=O)Nc1cccc(NC(C)=O)c1	i	i	i	i	i	i
NS(=O)(=O)c1ccc(NC(=O)/C=C/c2cn(-c3ccccc3)nc2-c2cccc(Cl)c2)cc1	29µM	?	i	i	i	?
Nc1[nH]c(=O)[nH]c(=O)c1N=Cc1ccccc1	i	nt	i	i	nt	?
CCC(=O)c1cn(/C(=C\C(=O)OC(C)(C)C)CCC(OC)OC)cc1CC	?	i	i	i	i	?
Cc1cc2c(=O)n(C)c(SCC(=O)Nc3ccccc3C)nc2s1	?	?	i	i	i	?
COc1cc2c(cc1OC)C(COc1ccc3c(C)cc(=O)oc3c1)N(C(=O)C(C)C)CC2 (centres undefined)	13µM	nt	nt	nt	i	?
OC(COc1ccc(Cl)cc1Cl)CN1CCc2ccccc2C1 (centres undefined)	?	i	i	i	i	?
Cc1cc(Nc2ccc(Cl)cc2)n2cnnc2n1	i	nt	nt	nt	i	i
CCOC(=O)C1CCN(Cc2ccc(OC)c(OCc3ccccc3)c2)CC1	18.4µM	i	i	i	nt	13µM
C=CCSc1nnc(CNC(=O)c2ccc(Cl)cc2)n1CC	i	i	-69	i	i	i
COc1cccc(C(=O)CC2c3c(c(Br)c4c(c3OC)OCO4)CCN2C)c1 (centres undefined)	i[9.04 µM]	nt	nt	nt	i	i[9.04 µM]
COc1ccc2c(Sc3ccc(Cl)cc3)c(C(=O)NCCCN3CCCCC3)[nH]c2c1	23µM	nt	nt	nt	i	23µM
O=C(O)c1cccc(NC(=S)NC(NC(=O)c2ccco2)C(Cl)(Cl)Cl)c1 (centres undefined)	i	i	i	i	i	i
COC(=O)[C@]1(C)N[C@H](CN(C)S(=O)(=O)c2ccc(C)cc2)[C@@H]2C(=O)N(Cc3ccccc3)C(=O)[C@@H]21	i	i	i	i	i	i
CCCOc1ccc(C(=O)Nc2nc(C)c(Cc3ccc4c(c3)OCO4)s2)cc1	7.3µM	?	i	i	i	?
O=c1[nH]c2cc3c(cc2cc1CN(Cc1nnnn1CC1CCCO1)C1CCCCC1)OCO3 (centres undefined)	?	?	i	i	i	?
O=S(=O)(c1ccc(Br)cc1)N1CCN(c2cc(-c3ccccc3)nc3ncnn23)CC1	26µM	?	?	i	i	13µM
Cc1cc([N+](=O)[O-])nn1CC(=O)N/N=C/c1ccc(O)cc1O	6.5µM	?	i	i	i	8.2µM
COc1ccc(-n2c(SCc3cn4c(C)cccc4n3)nc3ccccc3c2=O)cc1OC	?	?	?	i	i	?
c1cnc2c(c1)ccc1cccnc12	3.7µM	?	i	i	i	3.7µM
COC(=O)c1nnc(C(=O)NCc2ccccc2)c2[nH]c3ccc(OC)cc3c12	nt	nt	nt	nt	i	nt
O=C(Nc1ccc(N2CCOCC2)c(S(=O)(=O)Nc2ccccc2Cl)c1)c1ccc(F)cc1	?	18µM	-56	i	i	?
SMILES	DT40 TDP1 no CPT	ELG1 repair inh	IL1B secr inh	Giardia killer	TDP1 block	DT40 TDP1 CPT
Cc1cc(C)cc(N2C(N)=NC(N)=NC2c2cccc(Cl)c2)c1 (centres undefined)	5.2µM	?	-54	i	nt	?
CC1=C(C(=O)OC2CCCCC2)C(c2ccccc2Br)NC(=O)N1 (centres undefined)	?	i	i	i	nt	?
COC(=O)Cc1cc(=O)oc2cc(O)ccc12	i	i	-69.6	i	i	i
CCOc1cc(/C=C2\C(=O)N(CCC#N)N=C2C)ccc1OCC(N)=O	i	i	i	i	i	i
COc1cccc(C(=O)Nc2ccccc2-c2nnc(-c3ccc(C(C)(C)C)cc3)o2)c1	?	nt	nt	nt	i	?
Cc1cc(C(=O)NCC2CCC3(CCN(Cc4ccccc4C)CC3)O2)n(C)n1 (centres undefined)	i	nt	nt	nt	nt	i
O=C(COC(=O)/C=C/c1ccco1)NCc1ccc2c(c1)OCO2	i	i	i	i	50µM	i
CCN1C(=O)[C@H]2[C@H]3CN=C(SCC(=O)c4ccccc4)N3[C@@](C)(C(=O)OC)[C@H]2C1=O	i	?	i	i	i	?
Cc1ccc2c(c1)C(C)(c1ccccc1)CC(C)(C)N2C(=O)c1ccc(F)cc1 (centres undefined)	13µM	nt	nt	nt	i[12.3 µM]	?
O=C(c1ccc2c(c1)N(Cc1cccc(Cl)c1)C(=O)c1ccccc1S2(=O)=O)N1CCc2ccccc21	1.64µM	nt	nt	nt	i	2.06µM
CC(C)(C)C1CCc2c(sc(NC(=O)CCC(=O)O)c2C(=O)Nc2ccccc2C(F)(F)F)C1 (centres undefined)	20.6µM	nt	nt	nt	nt	16.4µM
O=Cc1ccc2ccc3cccnc3c2n1	3.3µM	i	?	i	nt	5.2µM
COC(=O)CCn1c(C)cc(C(=O)COc2ccccc2C(N)=O)c1C	23µM	i	-99	i	i	21µM
COCCCNC(=O)C[C@@H]1C[C@@]2(C(=O)OC)CC(C)(C)CC=C2N(CCc2ccc(OC)c(OC)c2)C1=O	i	nt	i	nt	nt	i
COc1ccc(Oc2nc(-c3cccnc3)nc3ccccc23)cc1	?	?	?	i	nt	?
FC(F)(F)c1cc(CCN2C(=S)NC[C@@H]2CC2CCCCC2)cc(C(F)(F)F)c1	?	i	?	i	i	?
Fc1cc(Cl)ccc1Nc1nc(NCc2ccccc2)nc2ccsc12	9.2µM	nt	i	nt	nt	12µM
CCC1CCCCN1CCCNC(=O)c1nn(C)c2c1CS(=O)(=O)c1ccccc1-2 (centres undefined)	i	?	i	i	i	i
CC(=O)CCc1oc2ccc(C)cc2c1-c1ccc(C)o1	15µM	i	i	i	i	12µM
COc1ccc(NS(=O)(=O)c2ccc(N3CCCC3)c(N)c2)cc1	4.6µM	?	i	i	nt	5.2µM
Cc1ccc(O)c(C(=O)c2cnc3c(c2)CN(CCC(C)C)C(=O)N3)c1	12µM	i	i	i	i	10µM
Cc1ccc(C(=O)NC2(C(F)(F)F)N=C(c3ccccc3)N(C3CCCCC3)C2=O)cc1 (centres undefined)	?	nt	nt	nt	i	?
Cc1ccc(-n2nc3cc(C)c(NC(=O)COc4ccccc4)cc3n2)cc1	i	nt	nt	nt	i	i
Cc1ccsc1CNC12CC3CC(CC(C3)C1)C2	i	i	i	i	i	i
Cc1ccc(NS(=O)(=O)c2ccc(OCC(=O)NCc3ccncc3)cc2)cc1	i	i	i	i	i	i
O=S(=O)(c1ccc(Cl)cc1)c1nnn2c1nc(NCc1cccs1)c1sccc12	23.1µM	nt	nt	nt	i	?
CC(C)(C)c1ccccc1OCC(=O)Nc1ccccc1C(=O)NCc1cccnc1	16.4µM	?	-89.9	i	i	?
